We go through 40 compounds from PubChem BioAssay (EPA / NIEHS).

Active and inactive are the calls of the source. Rule for the calls: active = hit-call score of the fitted dose curve at least 0.9, where 1 is the maximum; inactive = score below 0.9.

Read-out in the assay: Macrophage colony-stimulating factor (MCSF), CSF1 (gene 1435)
Nature of the assay: BSK_LPS_MCSF: BioMAP Diversity Plus: LPS Assay for Macrophage colony-stimulating factor (MCSF) Biomarker Activity (AID 2283083). The note with it: primary human HUVEC with PBMC; actives raise or lower the signal. On the procedure:
BSK_LPS is a cell-based, multiplexed-readout assay that uses umbilical vein endothelium and peripheral blood mononuclear cells, a human vascular primary cell co-culture, with measurements taken at 24 hours after chemical dosing in a 96-well plate.BSK_LPS_MCSF is an assay component measured in the BSK_LPS assay. It measures M-CSF antibody related to regulation of gene expression using ELISA technology.Data from the assay component BSK_LPS_MCSF was analyzed into 1 assay endpoint. This assay endpoint, BSK_LPS_MCSF, was analyzed with bidirectional fitting relative to DMSO as the negative control and baseline of activity. Using a type of binding reporter, gain or loss-of-signal activity can be used to understand changes in the signaling as they relate to the gene CSF1. Furthermore, this assay endpoint can be referred to as a primary readout, because this assay has produced multiple assay endpoints where this one serves a signaling function. To generalize the intended target to other relatable targets, this assay endpoint is annotated to the cytokine intended target family, where the subfamily is colony stimulating factor.
The levels of cell surface (or secreted, indicated by the prefix "s") biomarker endpoints were measured by ELISA. Overt cytotoxicity to cells in confluent adherent cultures (all systems other than the BT system) was assessed by measuring total protein levels using sulforhodamine B (SRB) staining in parallel cultures at the time of biomarker measurements, indicated as SRB endpoints. For proliferation assays for adherent cell types, individual cell types are cultured at sub-confluence and relative cell numbers quantified by SRB staining at time points optimized for each system (48 h: 3C and CASM3C systems; 72 h: BT and HDF3CGF systems; 96 h: SAg system). SRB was performed by staining cells with 0.1% SRB after fixation with 10% TCA and reading wells at 560 nm.Viability and proliferation of PBMC (T cells) was quantified by Alamar Blue reduction for the SAg and BT systems. For PBMC viability (referred to as PBMC Cytotoxicity within the assay endpoint names), cells were plated (75,000/well in a 96-well plate) and then chemical samples added for 1 h before addition of activators, SEB and TSST-1 (20 ng/mL final concentration each). Cells were incubated for 90 h. Then, Alamar Blue (20 uL/well) (Invitrogen, Cat DAL1100) was added for 6 h, and the plates were read with a fluorescence microplate reader at 546/580 nm (excitation/emission). For PBMC proliferation, cells were plated and activated as above but incubated for only 16 h prior to addition of Alamar Blue. Plates were read after 6 h.
As usually defined, the AC50 is the concentration at which the activity in the assay is half-maximal. Consider `CCCCN(CCCC)C(=O)N(CCCC)CCCC`, for which the AC50 was 20 µM (active). Regarding `COc1ccc(CCN2CCC(Nc3nc4ccccc4n3Cc3ccc(F)cc3)CC2)cc1`, the outcome was inactive. Turning to `CCC(C)c1cc([N+](=O)[O-])cc([N+](=O)[O-])c1OC(=O)OC(C)C` (stereo not given), the AC50 is 14 µM (active). For `COc1ccc(OC)c(N=Nc2c(O)ccc3ccccc23)c1`, the AC50 was 20 µM (active).

As to `C1=CC2C3C=CC(C3)C2C1` (stereo not given), the result was inactive. As to `CC(=O)Nc1ccc(C(=O)CCl)cc1`, the AC50 is 5.36 µM (active).

In the case of `CC(C)(C)CC(C)(C)c1ccc(OCCOCC[N+](C)(C)Cc2ccccc2)cc1`, the AC50 is 7.03 µM (active). On to `O=C(Nc1ccc2c(O)c(N=Nc3ccc(N=Nc4ccc(S(=O)(=O)O)cc4)cc3)c(S(=O)(=O)O)cc2c1)c1ccccc1`, for which the outcome was inactive.

For the compound `O=CN1CCOCC1`, the outcome was inactive.

On to `CCCCCCC(CO)CCCC` (stereo not given), for which the outcome was inactive. On the same count and under the same terms, with `CCOC(=O)C(C#N)=C(c1ccccc1)c1ccccc1` the entry was “inactive”. Regarding `CCN(CC)C(=O)N(CC)CC`, the outcome was inactive. Turning to `CSCCC=O`, the result was inactive.

As to `CCCCOC(=O)CCCCCCCC(=O)OCCCC`, the outcome was inactive. For `IC(I)I`, the result was inactive. Turning to `C[C@@H]1CCN(C(=O)[C@H](CCCN=C(N)N)NS(=O)(=O)c2cccc3c2NC[C@H](C)C3)[C@@H](C(=O)O)C1`, the outcome was inactive. With `Oc1c(Cl)cc(Cl)c(Cl)c1Cc1c(O)c(Cl)cc(Cl)c1Cl`, the AC50 is 11.6 µM (active). For the compound `CC=Cc1ccc(OCC)c(O)c1`, the result was inactive.

As for `CCCCCCCCCCCCCCCC(=O)OC/C=C(C)/C=C/C=C(C)/C=C/C1=C(C)CCCC1(C)C`, the result was inactive. With `O=C1OC2(c3ccccc31)c1ccc(O)c(Br)c1Oc1c2ccc(O)c1Br`, the AC50 is 20 µM (active). For `CC1(C)CCC[C@]2(C)[C@H]3CCO[C@]3(C)CC[C@@H]12`, the result was inactive. In the case of `CC(C)(N=C=O)c1cccc(C(C)(C)N=C=O)c1`, the result was inactive. `CC(CN=Cc1ccccc1O)N=Cc1ccccc1O` (stereo not given): the outcome was inactive. In the case of `CN(C)C(=S)SC(=S)N(C)C`, the outcome was inactive.

On to `COc1cc(Cl)c(OC)cc1N`, for which the outcome was inactive. As for `c1ccc(CCc2ccccc2)cc1`, the AC50 was 31.2 µM (active).

Take `CC(=O)C1(C)CC2=C(CCCC2(C)C)CC1C` (stereo not given): the AC50 is 8.91 µM (active). Turning to `O=C1c2ccccc2C(=O)c2c(O)ccc(O)c21`, the outcome was inactive. In the case of `C=C(C)C(=O)OCCOCCOCCOCCOC(=O)C(=C)C`, the outcome was inactive. In the case of `CCCCCC(C=O)=Cc1ccccc1`, the AC50 was 33.3 µM (active). Consider `O=C1OC[C@H](Cc2cccc(O)c2)[C@H]1Cc1cccc(O)c1`, for which the result was inactive. Turning to `c1ccc2cc(Nc3ccc(Nc4ccc5ccccc5c4)cc3)ccc2c1`, the result was inactive. For `CN(C)C(=O)Nc1ccc(Oc2ccc(Cl)cc2)cc1`, the outcome was inactive. As to `CN(c1nccc(=O)[nH]1)C1CCN(c2nc3ccccc3n2Cc2ccc(F)cc2)CC1`, the result was inactive. `C=C(C)C(=O)OCC(CC)(COC(=O)C(=C)C)COC(=O)C(=C)C`: the outcome was inactive. As for `C=CC(C)(O)CCC=C(C)C` (stereo not given), the result was inactive. On the same count and under the same terms, next, `CS(=O)(=O)c1ccc(C2=C(c3ccccc3)C(=O)OC2)cc1`: “inactive”; `C=C(C)[C@H]1CC=C(C)C(=O)C1`: “inactive”.

For the compound `CC(C=O)Cc1ccc(C(C)(C)C)cc1` (stereo not given), the outcome was inactive. Consider `CC1(C)C2=CCCC(C)(C)[C@]23CC[C@H]1C3`, for which the outcome was inactive.
